# Laboratory results from the supplement of paper PMC12350171.
# Counter-ions that a name gives are not always drawn. Unmarked numbers belong to inactive results.
# Columns and labels:
# Conditions in all cases: 20 µM
# [1] = test system: Salmonella enterica typhimurium; experiment: growth AUC normalised to DMSO control (fraction of control); higher = less growth inhibition, active = hit call of the paper
# In short: (§1)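 Hemin and NAD were added to the medium for Haemophilus parainfluenzae. All pathogens, after two anaerobic passages, were inoculated at a starting OD578 of 0.01 into pre-reduced mGAM plates with 20 μM compound and 1% DMSO under breathable seals, and OD578 was read hourly for 24 h in three biological replicates. AUC of each growth curve was obtained with the trapezoidal rule up to the exponential-to-stationary transition and normalised to DMSO controls from the same plate.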
# Shigella flexneri = experiment: as above
# In short: as §1
# Vibrio cholerae = experiment: as above
# In short: as §1
# [2] = test system: Yersinia pseudotuberculosis; experiment: as above
# In short: as §1
# P. vulgatus RND KO = experiment: growth AUC normalised to DMSO control (median) (fraction of control); higher = less growth inhibition, active = hit call of the paper
# In short: (§2)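 For normalised area under the curve, growth curves were truncated at entry into stationary phase, integrated by the trapezoidal rule and divided against vehicle wells on the same plate. The curves came from strains passaged twice overnight without oxygen and then grown in mGAM in 96-well plates at a starting OD578 of 0.01. Each well held an approved-drug library compound at 20 μM with 1% DMSO, and OD578 was read hourly for 24 h in an anaerobic incubator. Values are medians of three biological replicates.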
# P. vulgatus WT = experiment: as above
# In short: as §2
# [3] = test system: S. enterica typhimurium WT; experiment: as above
# In short: as §2
# [4] = test system: S. enterica typhimurium tolC KO; experiment: as above
# In short: as §2
# 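For growth AUC normalised to DMSO control (median) in this document: active when median AUC fell below 0.1.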
Compound,growth AUC normalised to DMSO control [1],growth AUC normalised to DMSO control (Shigella flexneri),growth AUC normalised to DMSO control (Vibrio cholerae),growth AUC normalised to DMSO control [2],growth AUC normalised to DMSO control (P. vulgatus RND KO),growth AUC normalised to DMSO control (P. vulgatus WT),growth AUC normalised to DMSO control [3],growth AUC normalised to DMSO control [4]
CC(=O)[C@@]1(O)CC[C@H]2[C@@H]3C[C@H](C)C4=CC(=O)C=C[C@]4(C)[C@@]3(F)[C@@H](O)C[C@@]21C [Fluorometholone],1.01,1.03,1.05,1,1,1.01,1,0.987
Cc1c(Cl)cccc1Nc1ccccc1C(=O)O [Tolfenamic acid],1,0.961,0.901,0.963,0.802,0.803,1.02,0.992
"CN1CCc2c(c3ccccc3n2Cc2ccccc2)C1 [Mebhydroline 1,5-naphtalenedisulfonate]",0.985,0.96,0.922,0.702,0.948,0.971,0.979,0.977
OCCOCCN1CCN(C(c2ccccc2)c2ccc(Cl)cc2)CC1 (stereo not given) [Hydroxyzine dihydrochloride],0.992,0.875 (active),0.975,0.865,0.989,1,1,0.978
COc1ccc(CN(CCN(C)C)c2ccccn2)cc1 [Pyrilamine maleate],0.974,0.995,0.969,1.01,0.986,0.979,0.993,0.987
Cc1cc2cc3c(C)cc(=O)oc3c(C)c2o1 [Trioxsalen],0.994,1.03,0.996,0.995,1.03,1.02,0.996,0.955
CCOC(=O)NNc1nncc2ccccc12 [Todralazine hydrochloride],1.01,1.01,0.99,1.01,1.01,0.999,1.01,1.02
Clc1ccc(C(c2ccccc2Cl)C(Cl)Cl)cc1 (stereo not given) [Mitotane],1,0.999,1.07,1.02,0.97,0.94,1,0.957
CC1(C)O[C@@H]2C[C@H]3[C@@H]4C[C@H](F)C5=CC(=O)CC[C@]5(C)[C@H]4[C@@H](O)C[C@]3(C)[C@]2(C(=O)CO)O1 [Flurandrenolide],1,1.01,1.03,0.996,1.06,1.07,0.996,0.986
CC[C@H](c1ccc(O)cc1)[C@@H](CC)c1ccc(O)cc1 [Hexestrol],0.998,1,0.932,0.999,0.766,0.825,0.989,0.889
CCN(CC)CCNc1ccc(CO)c2sc3ccccc3c(=O)c12 [Hycanthone],0.936,0.984,0.879,0.991,0.994,0.96,0.993,0.163
Nc1ccn([C@H]2CC[C@@H](CO)O2)c(=O)n1 [Zalcitabine],1.02,1.02,1.06,1.04,1.04,1.06,1,1.01
CCCCC[C@H](O)/C=C/[C@H]1[C@H](O)CC(=O)[C@@H]1CCCCCCC(=O)O [Alprostadil],0.992,0.989,0.99,0.999,0.994,1.01,1,1.01
CC(=O)[C@H]1CC[C@H]2[C@@H]3C=CC4=CC(=O)CC[C@@]4(C)[C@@H]3CC[C@]12C [Dydrogesterone],1,0.986,0.99,1.01,1.02,1.04,1.01,0.909
CN1CCN(CCCN2c3ccccc3Sc3ccc(C(F)(F)F)cc32)CC1 [Trifluoperazine dihydrochloride],1.03,1.04,1.01,1.04,0.974,0.941,1.02,0.929
CN1CCC(=C2c3ccccc3C=Cc3ccccc32)CC1 [Cyproheptadine hydrochloride],0.998,1,0.91,1,0.97,0.976,1.01,0.969
COc1ccc2c(c1)N(C[C@H](C)CN(C)C)c1ccccc1S2 [Methotrimeprazine maleate salt],1.01,1.03,1,0.99,1.04,1.02,0.995,0.954
O=C(c1ccccc1)c1ccc2n1CCC2C(=O)O (stereo not given) [Ketorolac tromethamine],0.986,0.972,0.97,0.983,0.997,1.01,1.01,1
Cc1ccnc(NS(=O)(=O)c2ccc(N)cc2)n1 [Sulfamerazine],0.973,1.03,0.977,1.01,0.988,1.01,0.986,0.998
Nc1ccc(S(=O)(=O)Nc2nccs2)cc1 [Sulfathiazole],1.02,1,1.01,1.01,0.995,1.01,0.985,0.974
CO/N=C(\C(=O)N[C@@H]1C(=O)N2C(C(=O)O)=C(C[N+]3(C)CCCC3)CS[C@H]12)c1csc(N)n1 [Cefepime hydrochloride],0.00376 (active),0.0351 (active),0.178 (active),0.049 (active),0.0104 (active),0.0103 (active),0.00386 (active),0.00189 (active)
C/C(=C(\CCOP(=O)(O)O)SC(=O)c1ccccc1)N(C=O)Cc1cnc(C)nc1N [Benfotiamine],0.997,0.982,0.996,0.988,1.02,1.03,1.01,0.999
CC(=O)OCC(=O)[C@@]12OC(C)(C)O[C@@H]1C[C@H]1[C@@H]3C[C@H](F)C4=CC(=O)C=C[C@]4(C)[C@@]3(F)[C@@H](O)C[C@@]12C [Fluocinonide],0.994,0.97,0.973,1.12,0.967,0.951,1.01,0.995
CC(C)(C)NC(=O)[C@H]1CC[C@H]2[C@@H]3CC[C@H]4NC(=O)C=C[C@]4(C)[C@H]3CC[C@]12C [Finasteride],1.02,1.02,1.03,1.01,1.02,1.04,1.01,0.895
Oc1ccc(OCc2ccccc2)cc1 [Monobenzone],0.975,0.941,0.982,0.974,0.981,0.992,0.996,0.977
Nc1ccn([C@@H]2O[C@H](CO)[C@@H](O)[C@@H]2O)c(=O)n1 [Cytarabine],1,0.998,1,0.986,0.993,0.989,0.998,0.997
Nc1nc(F)nc2c1ncn2[C@@H]1O[C@H](CO)[C@@H](O)[C@@H]1O [Fludarabine],0.963,0.933,0.997,0.988,0.994,0.999,0.994,0.991
NCc1ccccc1CC(=O)N[C@@H]1C(=O)N2C(C(=O)O)=C(CSc3nnnn3CC(=O)O)CS[C@H]12 [Ceforanide],0.00985 (active),0.0434 (active),0.0984 (active),0.023 (active),0.00761 (active),0.014 (active),0.00887 (active),0.00597 (active)
CN[C@@H]1[C@@H](O)[C@@H](O[C@@H]2[C@@H](O)[C@H](O[C@H]3OC(CN)=CC[C@H]3N)[C@@H](N)C[C@H]2N)OC[C@]1(C)O [Sisomicin sulfate],1,0.986,0.996,0.982,0.994,1,1,1.01
COc1cc2nc(N3CCN(C(=O)C4CCCO4)CC3)nc(N)c2cc1OC (stereo not given) [Terazosin hydrochloride],0.998,0.96,0.989,0.989,1.03,1.04,1,1.01
